Compounds with a hit are over-represented: about 10% of the library has one in this group of screens.
ELG1 repair inh: inhibitors of ELG1-dependent DNA repair in HEK293T cells | Potency, µM (highest dose often 46.1 µM), hits mostly inhibitors | HEK293T ELG1-luciferase reporter, luminescence, 16 h; DNA damage induced by 5-fluorouridine | hit rate 2.3% among 330,000; further: nearly all actives have a fitted effect of over 55% in size
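Luminescence from the luciferase reporter, measured 30 min after ONE-Glo reagent at room temperature, was the read-out. Beforehand, 2,000 cells per well were exposed for 16 hr at 37 °C to 5-fluorouridine together with compound or vehicle.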
RORg inh: ROR gamma (mouse) transcription inhibition | P51450 | Drosophila S2 Gal4-RORgamma UAS-luciferase reporter, 20 h | Potency, µM (titrated, usually from 53.6 µM), hits mostly inhibitors | hit rate 5.4% among 310,000; further: nearly all actives have a fitted effect of over 60% in size
Target sequence (P51450 whole entry, looked up, the tested form may be a part): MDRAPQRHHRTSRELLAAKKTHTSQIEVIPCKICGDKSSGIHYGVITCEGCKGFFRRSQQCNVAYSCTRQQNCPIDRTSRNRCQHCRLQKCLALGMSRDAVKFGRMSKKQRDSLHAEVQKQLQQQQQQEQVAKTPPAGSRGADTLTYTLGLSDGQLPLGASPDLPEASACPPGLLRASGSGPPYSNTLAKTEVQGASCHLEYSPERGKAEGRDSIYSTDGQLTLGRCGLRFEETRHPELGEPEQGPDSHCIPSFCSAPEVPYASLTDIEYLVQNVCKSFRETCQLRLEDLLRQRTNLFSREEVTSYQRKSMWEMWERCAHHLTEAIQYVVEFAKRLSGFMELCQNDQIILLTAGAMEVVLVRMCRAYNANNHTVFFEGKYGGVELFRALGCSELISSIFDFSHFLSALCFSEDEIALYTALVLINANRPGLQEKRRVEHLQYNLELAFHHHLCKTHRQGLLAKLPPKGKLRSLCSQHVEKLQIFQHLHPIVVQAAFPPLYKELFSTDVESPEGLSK
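Luminescence from a UAS-regulated Photinus luciferase reporter in stably transfected Drosophila Schneider cells is measured; decreased signal marks ROR gamma inhibition. Fusion expression is induced by 700 uM copper sulfate for 20 hr.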
MCF10A rerep: inducers of DNA re-replication in MCF 10A breast cells. AID 624296. MCF 10A DNA re-replication, Hoechst nuclear intensity, 48 h. Potency, µM (series often up to 46.1 µM), hits mostly activators. hit rate 2.9% among 350,000; further: nearly all actives have a fitted effect of over 50% in size
Gal4-VP16 FLuc: inhibits Gal4-VP16 luciferase reporter, ROR gamma counter-screen. Drosophila S2 Gal4-VP16 UAS-luciferase, luminescence, 20 h. hit rate 3.5% among 310,000. Potency, µM (doses to about 53.6 µM), most hits filed as inhibitors;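 further: Gal4-VP16 expression switched on by copper sulfate through the metallothionein promoter; nearly all actives have a fitted effect of over 50% in size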
SW480 rerep: induces DNA re-replication in SW480 colon adenocarcinoma cells; AID 624297; SW480 DNA re-replication, Hoechst DNA content imaging, 48 h; hit rate 1.8% among 340,000; Potency, µM (series often up to 46.1 µM), usual class: activators; further: nearly all actives have a fitted effect of over 55% in size
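Image-based read-out: total Hoechst fluorescence of nuclei (405 nm excitation, 500-530 nm emission), with hits raising the fraction of high-intensity nuclei. SW480 colon cells incubated 48 hr with compounds at 37 C.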
Each line names hits and unclear results; the compound was inactive in the other large screens. The call rests on the fitted dose curve; in most records, active means well fitted curve in the direction sought with a large enough effect; inconclusive means small, poorly fitted or top-dose-only effect, or another doubt; inactive means no such curve, though single readings can be large; an effect the other way counts as inactive or inconclusive.

N#CCCCS(=O)(=O)c1nc2ccccc2s1	none (no result: ELG1 repair inh, MCF10A rerep, SW480 rerep)
CCCN1C(=O)/C(=C/c2ccc(C)s2)NC1=S	RORg inh 5.62µM, Gal4-VP16 FLuc 10µM
CCOCCCNC(=O)C(NC(=O)Cc1c[nH]c2ccccc12)c1ccccc1 (stereo unspecified)	none
Cc1ccc(-c2n[nH]c(=S)n2/N=C/c2ccc(C(=O)O)cc2)cc1	none
CCCCC(=O)Nc1ccc(C(=O)NNC(=S)NC(=O)c2cccs2)cc1	RORg inh 7.9µM, Gal4-VP16 FLuc 8.9µM
O=C(NN=Cc1ccccc1O)C(O)(c1ccccc1)c1ccccc1	SW480 rerep inconclusive (no result: ELG1 repair inh, RORg inh, Gal4-VP16 FLuc)
Cc1ccccc1C(=O)NC(=S)Nc1ccc(N2CCOCC2)cc1	RORg inh 20µM, Gal4-VP16 FLuc inconclusive
C[C@@H](C(=O)NCc1ccccn1)[C@@H]1C[C@@]1(C)[C@@H](NC(=O)OCc1ccccc1)c1ccccc1	RORg inh inconclusive
C=C(C)COc1ccc(-c2nc(N)nc(C)c2Oc2ccccc2OC)c(O)c1	none
C/C(=N/NC(=O)Cc1cccc2ccccc12)c1cccs1	none
COCCN(C(=O)c1ccc(N2C(=O)c3ccccc3C2=O)cc1)c1c(N)n(CC(C)C)c(=O)[nH]c1=O	none (no result: RORg inh, Gal4-VP16 FLuc)
Cc1ccsc1/C=C1\CCc2ccccc2C1=O	ELG1 repair inh inconclusive, RORg inh inconclusive, Gal4-VP16 FLuc 11µM
Cc1nc2c(-c3ccc(F)cc3)cnn2c(N)c1-c1ccccc1	ELG1 repair inh inconclusive, RORg inh 0.045µM, MCF10A rerep inconclusive, Gal4-VP16 FLuc inconclusive, SW480 rerep inconclusive
CC1=CC2=NC(=O)/C(=C\c3ccc(-c4cccc(Cl)c4)o3)C(=N)N2O1	ELG1 repair inh inconclusive, RORg inh inconclusive
COc1ccc(NC(=O)COC(=O)CNS(=O)(=O)c2ccccc2)cc1OC	none
CC(Oc1cccc(Cl)c1)C(=O)Nc1ccncc1 (stereo unspecified)	ELG1 repair inh inconclusive, RORg inh inconclusive, Gal4-VP16 FLuc 13µM
O=C(Cn1cnc2ccccc2c1=O)Nc1ccc(S(=O)(=O)N2CCOCC2)cc1	none
c1ccc(CCn2nnnc2C(c2cccnc2)N2CCOCC2)cc1 (stereo unspecified)	none
O=C(COC(=O)c1ccc2ccccc2n1)NCc1ccccc1	none
CCCC(=O)N1CCN(c2ccc(NC(=O)c3ccc4c(c3)OCCO4)cc2)CC1	ELG1 repair inh inconclusive
CS(=O)(=O)c1ccccc1C(=O)N1CCN(Cc2ccccc2)CC1	none
Cc1nc2c(=O)n(C)c(=O)n(C)c2nc1Cl	ELG1 repair inh inconclusive, RORg inh inconclusive, MCF10A rerep 1.8µM, Gal4-VP16 FLuc 7.1µM, SW480 rerep inconclusive
Cc1sc2ncnc(N3CCN(CCOc4ccc(Cl)cc4)CC3)c2c1C	ELG1 repair inh inconclusive, RORg inh inconclusive, MCF10A rerep 18µM, Gal4-VP16 FLuc 3.5µM, SW480 rerep inconclusive
O=C(NNC(=S)NC(=O)c1cccs1)c1ccc(O)cc1	RORg inh 7.9µM, Gal4-VP16 FLuc 11µM, SW480 rerep inconclusive
COc1ccc(C2CC(c3ccccc3C(F)(F)F)=NN2c2ccc(S(N)(=O)=O)cc2)cc1 (stereo unspecified)	ELG1 repair inh inconclusive, MCF10A rerep 1.8µM, SW480 rerep 0.73µM (no result: RORg inh, Gal4-VP16 FLuc)
O=C(C1CCC(CNS(=O)(=O)c2cccc3nsnc23)CC1)N1CC=C(c2ccccc2)CC1 (stereo unspecified)	ELG1 repair inh 21µM
O=C1CC(c2ccccc2)Oc2ccccc21 (stereo unspecified)	none (no result: ELG1 repair inh)
CCN1CCN(c2ccc(S(=O)(=O)N3CCCC3)cn2)CC1	none
O=C(N/N=C/C=C/c1ccccc1)c1cc2c(ccc3ccccc32)o1	ELG1 repair inh inconclusive, RORg inh 7.1µM, MCF10A rerep inconclusive, Gal4-VP16 FLuc inconclusive, SW480 rerep 12µM
CCOc1ccc(NC(=O)CN(C)C(=O)c2cn3ccccc3n2)cc1OCC	none (no result: RORg inh, Gal4-VP16 FLuc)
COCC(=O)N(Cc1cc2cccc(C)c2[nH]c1=O)c1ccccc1	SW480 rerep inconclusive (no result: RORg inh, Gal4-VP16 FLuc)
O=C(O)c1cc(-c2ccc3ccccc3n2)nc2ccccc12	ELG1 repair inh inconclusive, RORg inh 5µM, Gal4-VP16 FLuc 11µM
CC(OC(=O)c1cccs1)C(=O)NC1CCCCC1C (stereo unspecified)	MCF10A rerep inconclusive (no result: RORg inh, Gal4-VP16 FLuc)
c1ccc2[nH]c(NC3=NCCC3)nc2c1	RORg inh 2.8µM, Gal4-VP16 FLuc 11µM
CNc1ncc(Cc2ccccc2)s1	RORg inh 8.91µM
CCOC(=O)C(C)NC(=O)CCc1nnc2ccc(N3CCC(C)CC3)nn12 (stereo unspecified)	MCF10A rerep 26µM
Cc1ccccc1-c1n[nH]c(=S)n1/N=C/c1c(C)nn(-c2ccccc2)c1C	RORg inh 4.5µM, Gal4-VP16 FLuc inconclusive
COC(=O)c1ccc(-c2n[nH]c(=O)c3ccccc23)cc1	ELG1 repair inh inconclusive
Cc1nnc2n1N=C(c1ccc(OC(F)F)cc1)C(C)S2 (stereo unspecified)	none
O=C(Nc1nccs1)c1cc(Cl)nc2ccccc12	RORg inh 17.8µM, MCF10A rerep inconclusive, Gal4-VP16 FLuc inconclusive
Cc1ccc(-c2cc(C(F)F)nc(S(C)(=O)=O)n2)cc1	ELG1 repair inh inconclusive, RORg inh 10µM, MCF10A rerep 4.1µM, Gal4-VP16 FLuc inconclusive, SW480 rerep inconclusive
OCCNc1ncnc2ccc(Br)cc12	ELG1 repair inh 9.2µM
CC1(C)Cc2nc3[nH]c(=S)n(-c4ccccc4)c(=O)c3cc2CO1	SW480 rerep inconclusive (no result: ELG1 repair inh, RORg inh, Gal4-VP16 FLuc)
Nc1ccc(Nc2ccccc2)c(Cl)c1	ELG1 repair inh inconclusive
Cc1nc(NC(=O)c2cc3ccccc3o2)sc1C	ELG1 repair inh inconclusive, RORg inh 10µM, Gal4-VP16 FLuc inconclusive
CCOc1ccccc1CNC(=O)c1cc2oc3ccccc3c2n1C	MCF10A rerep 15µM
Cc1ccc(NC(=O)Cn2nnc(-c3ccccc3NC(=O)c3cccs3)n2)cc1	ELG1 repair inh inconclusive, MCF10A rerep 6.5µM, SW480 rerep 3.7µM
CCSCc1nc2ccccn2c1Br	none
Cc1ccc(/C=N/n2c(-c3ccccc3)n[nH]c2=S)cc1	RORg inh inconclusive, MCF10A rerep inconclusive, Gal4-VP16 FLuc 2.8µM
O=C(c1ccc(Cl)c([N+](=O)[O-])c1)N1CCN(c2ccccn2)CC1	none
CC(C)(C)OC(=O)N1CCN(Cc2ccc(F)c(B(O)O)c2)CC1	none (no result: ELG1 repair inh, RORg inh, Gal4-VP16 FLuc)
COC(=O)CSc1nnc(C2COc3ccccc3O2)n1-c1ccccc1 (stereo unspecified)	MCF10A rerep 21µM
O=C(CCNC(=O)c1ccco1)NCCc1c[nH]c2ccccc12	none (no result: RORg inh, Gal4-VP16 FLuc)
O=C(/C=C/c1c(F)cccc1Cl)Nc1nc2ccccc2[nH]1	ELG1 repair inh inconclusive, RORg inh 4.5µM, MCF10A rerep inconclusive, Gal4-VP16 FLuc inconclusive
COc1ccccc1NC(=O)CN1CCCCCC1	none
O=C(Nc1ccc(C(F)(F)F)cc1)C1CCCN1S(=O)(=O)c1cccc2cccnc12 (stereo unspecified)	ELG1 repair inh 21µM

Screening results as filed in PubChem.
